Our source for the composite z-score and z-score values is PubChem BioAssay.

In experiment [1] the test system is XIP peptide (Xip251-270) binding. The experiment can be described thus: small-molecule binders of XIP peptide, primary screen, biochemical, small-molecule microarray, fluorescence 635/667 nm, 0.1 µg/mL protein (AID 1182). To be noted: fluorescent protein binding, 635 nm, higher = more signal, called active from +8 up or from −8 down.
The next experiment concerns XIP peptide (Xip251-270). As to the kind of experiment: small-molecule binders of XIP peptide, primary screen, biochemical, small-molecule microarray, fluorescence 635/667 nm, 0.5 µg/mL protein (AID 1183). The note with it: small-molecule microarray binding, fluorescence 635 nm; higher = more signal.
Experiment [2] can be described thus: Plasmodium falciparum growth inhibition, primary screen, strain 3D7, DAPI fluorescence, 100 nL (AID 1184).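 Also: parasites grown inside human red blood cells in medium with human serum.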 To be noted: P. falciparum 3D7 growth, 3 d, higher = more signal.
Experiment [3] deals with Homeobox protein Hox-A13 (Mus musculus) (UniProt Q62424). As to the kind of experiment: inhibitors of HoxA13-DNA binding, primary screen, biochemical, fluorescence polarization, labeled oligonucleotide (AID 1185). To be noted: 15 min, higher = more signal, called active from +8 up or from −8 down.
The nature of experiment [4]: inhibitors of hydroxyurea-induced Chk1 phosphorylation, primary screen, imaging, HeLa, phospho-Chk1 antibody, percent positive cells (AID 1186). The note with it: hydroxyurea-induced phospho-Chk1 immunofluorescence imaging, higher = more signal.
Experiment [5] can be described thus: inhibitors of hydroxyurea-induced Chk1 phosphorylation, primary screen, imaging, HeLa, phospho-Chk1 nuclear intensity (AID 1187). The note with it: hydroxyurea-induced phospho-Chk1 immunofluorescence imaging, higher = more signal.

The source made the active and inactive calls. Unless noted, no rule for the calls is given here.

Chain of Homeobox protein Hox-A13 (Mus musculus) (Q62424 whole entry, looked up): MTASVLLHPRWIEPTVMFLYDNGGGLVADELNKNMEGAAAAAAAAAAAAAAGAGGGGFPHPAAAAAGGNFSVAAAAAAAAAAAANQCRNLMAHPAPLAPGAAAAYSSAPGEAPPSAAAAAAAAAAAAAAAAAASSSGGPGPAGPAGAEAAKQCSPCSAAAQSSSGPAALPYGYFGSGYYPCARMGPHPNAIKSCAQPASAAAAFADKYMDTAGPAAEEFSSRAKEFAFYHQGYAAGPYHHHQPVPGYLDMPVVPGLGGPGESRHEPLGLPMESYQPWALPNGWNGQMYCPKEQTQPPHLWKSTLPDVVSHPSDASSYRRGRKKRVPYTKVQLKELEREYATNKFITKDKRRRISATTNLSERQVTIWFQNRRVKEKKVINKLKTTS

Consider `[N-]=[N+]=NCc1ccccc1C[C@@]1(C(N)=O)N=C(c2ccc(OCCCO)cc2)O[C@@H]1c1ccccc1CN=[N+]=[N-]`, for which the composite z-score is 0.145 (inactive) in experiment [1] and 0.0228 in the experiment with XIP peptide (Xip251-270). For the same compound, the z-score in experiment [2] is -1.91; in experiment [3] it was -1.91 (inactive); in experiment [4] it was -0.228 (inactive); in experiment [5], -0.347 (inactive).

`O=C(NC1CC1)[C@@H]1c2ccccc2C(=O)N(Cc2ccccc2)[C@H]1c1ccc(CO)cc1`: the composite z-score is 1.38 (inactive) in experiment [1] and 0.752 with XIP peptide (Xip251-270). The z-score in experiment [2] was -1.55; in experiment [3], -2.86 (inactive); in experiment [4], -0.556 (inactive); in experiment [5], -0.679 (inactive).

On to `O=C1O[C@H](c2ccccc2)[C@H](c2ccccc2)N2[C@H]1[C@@H](C(=O)O)[C@]1(C(=O)Nc3ccccc31)[C@H]2c1ccc(O)cc1`, for which the results for the composite z-score (in experiment [1]; in the experiment on XIP peptide (Xip251-270)) were 0.624 (inactive) and 0.212, respectively. For the same compound, the z-score was -0.0758 in experiment [2], -5.84 (inactive) in experiment [3], 0.0422 (inactive) in experiment [4] and -0.426 (inactive) in experiment [5].

For `C=CCOC(=O)[C@@H]1[C@H]2C(=O)O[C@H](c3ccccc3)[C@H](c3ccccc3)N2[C@H](c2ccc(OCCOC(=O)[C@H]3C[C@H]4C(=O)N[C@@H](CCCC[N+](C)(C)C)C(=O)N4[C@H]3c3ccc(O)cc3)cc2)[C@@]12C(=O)Nc1ccc(I)cc12`, the composite z-score in experiment [1] is 0.708 (inactive); in the experiment with XIP peptide (Xip251-270) it was 0.873. The z-score in experiment [2] is -1.16; in experiment [3], -0.103 (inactive); in experiment [4] it was -0.655 (inactive); in experiment [5], -0.636 (inactive).

Take `COc1cc(CO)cc(I)c1O[C@H]1C=C(C(=O)NCCO)C[C@@H](N(CC2CCCCC2)C(=O)c2ccc(C(F)(F)F)cc2)[C@@H]1O`: the composite z-score was -0.175 (inactive) in experiment [1] and 0.516 in the experiment on XIP peptide (Xip251-270). The z-score in experiment [2] is 1.09; in experiment [3], -6.43 (inactive); in experiment [4], -0.409 (inactive); in experiment [5] it was -0.884 (inactive).

For `COc1ccc([Si](C)(C)[C@@H]2[C@@H](CCO)O[C@]3(C(=O)N(Cc4cccc(N5C(=O)c6cccc7cccc5c67)c4)c4ccccc43)[C@H]2C)cc1`, the composite z-score in experiment [1] was 0.875 (inactive); in the experiment on XIP peptide (Xip251-270), 0.635. Besides, the z-score in experiment [2] was -2.52; in experiment [3], -1.52 (inactive); in experiment [4], -0.758 (inactive); in experiment [5] it was 0.0003 (inactive).

Consider `CCCCN1CC=CC23O[C@@H]4C=CCOC(=O)[C@@H]4[C@H]2C(=O)N(C(C)CO)[C@@H]3C1=O` (stereo partly drawn), for which the results for the composite z-score (in experiment [1]; with XIP peptide (Xip251-270)) were -0.161 (inactive) and -1.06, respectively. The z-score in experiment [2] is 1; in experiment [3], -5.05 (inactive); in experiment [4], -0.525 (inactive); in experiment [5], -0.392 (inactive).

Take `C=CC1c2cc(O)c(OC)cc2CCN1Cc1sc2ccccc2c1Cl` (stereo not drawn): the composite z-score was 0.51 (inactive) in experiment [1] and 0.618 in the experiment on XIP peptide (Xip251-270). Also, the z-score in experiment [2] is -0.614; in experiment [3], -2.71 (inactive); in experiment [4] it was 0.326 (inactive); in experiment [5], -0.0459 (inactive).

In the case of `CC1CC/C=C\[C@H]2OC34C=CCN(CCN5CCOCC5)C(=O)[C@H]3N(CCO)C(=O)[C@@H]4C2C(=O)O1` (stereo partly drawn), the figures for the composite z-score (in experiment [1]; in the experiment on XIP peptide (Xip251-270)) were 0.467 (inactive) and 0.829, respectively. Further, the z-score was 0.055 in experiment [2], -5.81 (inactive) in experiment [3], 0.0898 (inactive) in experiment [4] and 0.139 (inactive) in experiment [5].

As for `COC(=O)C1(Cc2ccccc2)C=C2C(=C(c3ccccc3)C(=O)C2C)CN1` (stereo not drawn), the composite z-score in experiment [1] was -0.401 (inactive); in the experiment with XIP peptide (Xip251-270) it was 0.691. Also, the z-score in experiment [2] was -0.246; in experiment [3], -9.2 (active); in experiment [4] it was 0.222 (inactive); in experiment [5], 0.532 (inactive).

Consider `C=CCN1C(=O)[C@@]2(O[C@@H](CCO)[C@H]([Si](C)(C)c3ccc(OC)cc3)[C@H]2C)c2cc(N3C(=O)c4ccccc4Oc4ccccc43)ccc21`, for which the composite z-score in experiment [1] was 0.227 (inactive); with XIP peptide (Xip251-270), 0.536. Further, the z-score in experiment [2] was -2.52; in experiment [3], -4.25 (inactive); in experiment [4], -0.948 (inactive); in experiment [5], -0.004 (inactive).

Regarding `CCCC[C@@H]1C[C@H]1[C@@H](NC(=O)c1cccnc1)c1ccc(-c2ccccc2)cc1`, the composite z-score is -0.414 (inactive) in experiment [1] and -0.0356 with XIP peptide (Xip251-270). The z-score in experiment [2] is -0.814; in experiment [3], -3.43 (inactive); in experiment [4], 0.577 (inactive); in experiment [5] it was 0.452 (inactive).

In the case of `COC(=O)Cn1c(C(=O)N2CCCC2)cc2c1C[C@H]1CN(C(=O)c3ccccc3)[C@@](Cc3ccc(F)cc3)(C(=O)OC)[C@@H]21`, the composite z-score in experiment [1] was 0.243 (inactive); in the experiment on XIP peptide (Xip251-270) it was 0.513. Also, the z-score in experiment [2] was 0.554; in experiment [3], -5.15 (inactive); in experiment [4] it was -1.49 (inactive); in experiment [5], -1.37 (inactive).
